# Activity calls are given as the source filed them. The calls were made as follows: active = hit-call score of the fitted dose curve at least 0.9, where 1 is the maximum; inactive = score below 0.9.
# Read-out: Matrix Metallopeptidase 9 (MMP9), MMP9 (gene 4318)
# Assay: BSK_BF4T_MMP9: BioMAP Diversity Plus: BF4T Assay for Matrix Metallopeptidase 9 (MMP9) Biomarker Activity (AID 2284276)
# Details: primary human bronchial epithelial cells with fibroblasts
# Procedure, shortened: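 MMP-9 levels were measured by ELISA after 24 h exposure of bronchial epithelial cell/dermal fibroblast co-cultures, with DMSO as baseline. Parallel cultures were stained with 0.1% SRB after TCA fixation, read at 560 nm, to flag overt cytotoxicity.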
row,Compound,outcome
1,FC(F)C(F)(F)COCC1CO1 (stereo not given),inactive
2,FC(F)(F)C(F)(F)C(F)(F)C(F)(F)C(F)(F)C(F)(F)I,inactive
3,FC(F)(F)COC(OCC(F)(F)F)OCC(F)(F)F,inactive
4,OCCC(F)(F)C(F)(F)C(F)(F)C(F)(F)F,inactive
5,C[Si](C)(C)C(F)(F)C(F)(F)C(F)(F)F,inactive
6,FC(F)=C(F)C(F)(F)C(F)(F)C(F)(F)C(F)(F)C(F)(F)C(F)(F)F,inactive
7,O=S(=O)(O)CCC(F)(F)C(F)(F)C(F)(F)C(F)(F)C(F)(F)C(F)(F)F,inactive
8,NCC(F)(F)C(F)(F)C(F)(F)C(F)(F)F,inactive
9,OC(O)(C(F)C(O)(O)C(F)(F)F)C(F)(F)F,inactive
10,O=C(Cl)C(F)(F)C(F)(F)C(F)(F)C(=O)Cl,inactive

# From PubChem BioAssay (EPA / NIEHS)
